This note sets out measurements from PubChem BioAssay (Tox21).

The structures appear in SMILES notation. Results filed as inconclusive are left out. Entries that show only a call come without a potency. More than one record can exist for a structure, and the calls need not agree. Calls of active or inactive are those of the source. Calls follow the shape of the dose curve; as a rule, active = well fitted cell-killing curve with a large enough effect in the repeat runs; inconclusive = weak or mixed curves, or effect the other way; inactive = no such curve, though single readings can be large or run the other way.
Potency is read from the fitted curve at half-maximal effect.

A short description of the experiment: qHTS assay to identify small molecule agonists of the farnesoid-X-receptor (FXR) signaling pathway - cell viability counter screen (AID 743218). Also: nearly all actives have a fitted effect of over 45% in size. Conditions: FXR-bla HEK293T viability, CellTiter-Glo luminescence, 16 h; series mostly up to 62.6 µM. The text has this: U.S. Tox21 Program National Center for Advancing Translational Sciences [NCATS] NIH Chemical Genomics Center [NCGC] U.S. Environmental Protection Agency [EPA] National Institutes of Environmental Health Sciences [NIEHS] National Toxicology Program [NTP] U.S. Food and Drug Administration [FDA] Tox21 Assay Overview: The farnesoid-X-receptor (FXR), a nuclear hormone receptor, is highly expressed in liver, intestine, kidney and adrenal cortex. Natural ligands of FXR are the bile acids (Cholic acid, Chenodeoxy cholic acid etc). FXR is an important regulator of diverse metabolic pathways, including the bile acid homeostasis, lipid and glucose metabolisms. FXR regulates the expression of target genes by binding either as a monomer or as a heterodimer with the retinoid X receptor (RXR). Numerous studies have reported that FXR exerts protective function during cholestasis, diabetes, liver regeneration, and cancer. To identify compounds that activate FXR signaling, GeneBLAzer FXR-UAS-bla HEK 293T cell line (Invitrogen, Carlsbad, CA) containing a beta-lactamase reporter gene under the control of a UAS response element was used to screen the Tox21 10K compound library. The cytotoxicity of the Tox21 compound library against the FXR-bla cell line was tested in parallel by measuring the cell viability using CellTiter-Glo assay in the same wells.
Tox21 Assay Protocol Summary: FXR-bla cells were dispensed at 5000 cells/5uL/well in 1536-well black wall/clear bottom plates using a Multidrop Combi (Thermo Fisher Scientific, Waltham, MA) dispenser. After the assay plates were incubated at 37 C and 5% CO2 for 5 h, 23 nL of compounds dissolved in DMSO, positive controls or DMSO only was transferred to the assay plate by a Pintool station (Kalypsys, San Diego, CA). The assay plates were incubated at 37C for 16 h. After 1 uL of LiveBLAzerTM B/G FRET substrate was added using a Bioraptr Flying Reagent Dispenser (FRD) workstation (Beckman Coulter, Indianapolis, IN), the plates were incubated at room temperature for 2 h, and fluorescence intensity was measured by an Envision plate reader (PerkinElmer, Shelton, CT). For cell viability readout that measures cytotoxicity, 4uL/well of CellTiter-Glo reagent was added into the assay plates using a Bioraptr FRD. After 30 min incubation at room temperature, the luminescence intensity in the plates was measured using a ViewLux plate reader (PerkinElmer).
Consider `CN(C)[C@@H]1C(=O)C(C(N)=O)=C(O)[C@@]2(O)C(=O)C3=C(O)c4c(O)ccc(Cl)c4[C@@H](O)[C@H]3C[C@@H]12`, for which the Potency result was “inactive”.

`O=C(O)c1ccc(Cl)c(Cl)c1`: the Potency result was “inactive”.

Turning to `c1ccc(CSCc2ccccc2)cc1`, the Potency entry was “inactive”.

For `C/C(=C(/OCCOc1ccc(Cl)cc1)c1ccc(Cl)cc1Cl)n1ccnc1`, the Potency result is “inactive”.

With `Clc1ccccc1C(c1ccccc1)(c1ccccc1)n1ccnc1`, the Potency was 54.9 µM (active).

Regarding `NC(=O)N1C(=O)C(C(=O)c2cc(Cl)cs2)c2cc(F)c(Cl)cc21` (stereo not given), the Potency is 3.89 µM (active).

On to `Cn1cc(C(=O)[C@@H]2CCc3nc[nH]c3C2)c2ccccc21`, for which the Potency result is “inactive”.

In the case of `CS(=O)(=O)CCNCc1ccc(-c2ccc3ncnc(Nc4ccc(OCc5cccc(F)c5)c(Cl)c4)c3c2)o1`, the Potency is 10.6 µM (active).

As to `CC(C)CCCCCCCCCCCCCCC(=O)O`, the Potency result was “inactive”.

Consider `CCCCCCCCCCCC(=O)NCCCN(C)C`, for which the Potency is 34.7 µM (active).

As to `O=C(NOCC1CC1)c1ccc(F)c(F)c1Nc1ccc(I)cc1Cl`, the Potency result was “inactive”.

For `CC1(C)CCC(C)(C)c2cc(C(=O)Nc3ccc(C(=O)O)cc3)ccc21`, the Potency result is “inactive”.

For the molecule `CCCCN1CCCC[C@H]1C(=O)Nc1c(C)cccc1C`, the Potency result is “inactive”.

Consider `Cc1[nH]nc2c1N=C(c1ccccc1Cl)c1cc([N+](=O)[O-])ccc1N2`, for which the Potency was 24.5 µM (active).

On to `Oc1cccc2cc3cccc(O)c3c(O)c12`, for which the Potency result is “inactive”.

For `CCC(CN)=C(c1ccccc1)c1ccccc1`, the Potency was 23.7 µM (active).

In the case of `C[C@@H](NCCCc1cccc(C(F)(F)F)c1)c1cccc2ccccc12`, the Potency was 29.8 µM (active).

`CCC1=C[C@@H]2CN(C1)Cc1c([nH]c3ccccc13)[C@@](C(=O)OC)(c1cc3c(cc1OC)N(C)[C@H]1[C@@](O)(C(=O)OC)[C@H](OC(C)=O)[C@]4(CC)C=CCN5CC[C@]31[C@@H]54)C2`: the Potency is 26.6 µM (active).

Take `CCCCCCCCn1sc(Cl)c(Cl)c1=O`: the Potency was 4.36 µM (active).

Take `Cc1c(C)c2c(c(C)c1OC(=O)CCC(=O)O)CC[C@@](C)(CCC[C@H](C)CCC[C@H](C)CCCC(C)C)O2`: the Potency result was “inactive”.

Regarding `CCC(C)Nc1ccc(NC(C)CC)cc1` (stereo not given), the Potency is 22.3 µM (active).

As for `CC/C(=C(\c1ccc(O)cc1)c1ccc(OCCN(C)C)cc1)c1ccccc1`, the Potency is 15.5 µM (active).

Consider `Oc1cc2ccccc2c2ccccc12`, for which the Potency is 11 µM (active).

On to `COc1cc(/C=C/C(=O)O[C@H]2CC[C@]34C[C@]35CC[C@]3(C)[C@@H]([C@H](C)CCC=C(C)C)CC[C@@]3(C)[C@@H]5CC[C@H]4C2(C)C)ccc1O`, for which the Potency entry was “inactive”.

On to `C[C@]12CCC(=O)C=C1CC[C@@H]1[C@@H]2[C@@H](O)C[C@@]2(C)[C@H]1CC[C@]2(O)C(=O)COC(=O)CCC(=O)O`, for which the Potency entry is “inactive”.

As for `OCCN1CCN(CC/C=C2/c3ccccc3Sc3ccc(C(F)(F)F)cc32)CC1`, the Potency is 26.6 µM (active).

For `CN(C)c1ccc(SC#N)cc1`, the Potency entry was “inactive”.

As to `CC(=O)S[C@@H]1CC2=CC(=O)CC[C@]2(C)[C@H]2CC[C@@]3(C)[C@@H](CC[C@@]34CCC(=O)O4)[C@H]12`, the Potency result was “inactive”.

Consider `Oc1ccc(C2(c3ccc(O)cc3)CC3CC2C2CCCC32)cc1` (stereo not given), for which the Potency was 18.7 µM (active).

For `Nc1ccccc1O`, the Potency result was “inactive”.

Take `Cc1cc(O)c(C(C)(C)C)cc1Sc1cc(C(C)(C)C)c(O)cc1C`: the Potency was 8.69 µM (active).

Turning to `CC(C)(C)C(=O)OCOC(=O)C1N2C(=O)CC2S(=O)(=O)C1(C)C` (stereo not given), the Potency result is “inactive”.

With `CN(C)c1ccc(C2(c3ccc(N(C)C)cc3)OC(=O)c3cc(N(C)C)ccc32)cc1`, the Potency result is “inactive”.

Take `O=[N+]([O-])c1cc(Cl)c(Cl)c(Cl)c1Cl`: the Potency result is “inactive”.

For `CCCCN(CCCC)C(=O)N(CCCC)CCCC`, the Potency result is “inactive”.

With `CO[Si](CCCNc1ccccc1)(OC)OC`, the Potency result is “inactive”.

Turning to `CC1=C(/C=C/C(C)=C/C=C/C(C)=C/C=O)C(C)(C)CCC1`, the Potency is 21.8 µM (active).

Take `COC(=O)C1=C(C)NC(C)=C(C(=O)OCCc2ccc(N3CCN(C(c4ccccc4)c4ccccc4)CC3)cc2)C1c1cccc([N+](=O)[O-])c1` (stereo not given): the Potency result is “inactive”.

Regarding `Cc1ccc(O)c(C(C)(C)C)c1`, the Potency was 24.5 µM (active) and inactive.

For the molecule `CCCC(C)c1ccccc1O` (stereo not given), the Potency entry is “inactive”.
